# Test results from PubChem BioAssay AID602252 (Broad Institute, 2012).
# The whole screen tested about 300,000 compounds, of which about 2,700 (0.9%) were called active.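 Rule for the calls: active = mean inhibition of at least 30% with at least half of replicates also reaching 30%; inconclusive = no clear call, values can overlap the other calls; inactive = the rest.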 This excerpt belongs to a sample that is enriched for actives.
# Target: Golgi-associated PDZ and coiled-coil motif-containing protein (Homo sapiens) (UniProt Q9HD26)
# Assay: untagged CAL PDZ binding inhibitors, primary screen, biochemical, fluorescence polarization, HTS (AID 602252);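 note: 0% = DMSO neutral control and 100% = excess unlabeled competitor peptide PRC23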
# Details: purified CAL PDZ, TMR-peptide fluorescence polarization, 1 h; at 24.9 µM; hits give high values
row,Compound,inhibition
1,COc1ccc(N=C2C=CC(=O)O2)cc1,-18.5% (inactive)
2,O=C(CSc1nc2ccccc2c(=O)n1-c1ccccc1F)N1CCOCC1,-2.27% (inactive)
3,Cc1[nH]c2c(C(=O)N3CCCC(CCC(=O)NCc4ccccc4F)C3)cccc2c1C (stereo not given),46.8% (active)
4,COc1cc(C(=O)OCC(=O)NC23CC4CC(CC(C4)C2)C3)cc(OC)c1OC,-3.34% (inactive)
5,Cc1cccc(OCC(=O)Nc2ccc(C(=O)O)cc2NC(=O)COc2cccc(C)c2)c1,-0.14% (inactive)
6,Cc1cccc(C(=O)N[C@H](C(=O)NCc2cccs2)C(C)C)c1,-0.924% (inactive)
7,COc1ccc(C(CNC(=O)c2cccnc2SC)N2CCOCC2)cc1 (stereo not given),-3.62% (inactive)
8,Cc1cc(C(F)(F)F)n2ncc(-c3ccccc3)c2n1,50.2% (active)
9,O=C(COc1ccccc1F)Nc1nc(-c2ccccn2)cs1,-7.77% (inactive)
10,Cc1c(C(N)=O)sc2ncn(CCOc3ccccc3)c(=O)c12,40.6% (active)
11,COc1ccccc1NC1=NC(c2ccc(Cl)cc2)N=C(N)N1 (stereo not given),2.25% (inactive)
12,CN1CCN(C(=O)c2ccc(-c3ccc(Br)cc3)o2)CC1,-4.62% (inactive)
13,CCOc1ccc(S(=O)(=O)Nc2nc3cc(OC)ccc3s2)cc1,1.2% (inactive)
14,O=C1CC2(CCCC2)C(=O)N1CN1CCN(S(=O)(=O)c2ccc(F)cc2F)CC1,-4.29% (inactive)
15,CN(c1ccc(C(=O)N2CCc3ccccc3C2)cc1)S(C)(=O)=O,3.47% (inactive)
16,O=[N+]([O-])c1ccc(C=NN=Cc2ccc([N+](=O)[O-])cc2)cc1,76.3% (active)
17,CC(=O)N1CCN(C(=O)C2(NC(=O)Nc3ccc(C)cc3)CCCCC2)CC1,48% (active)
18,COc1ccc2[nH]c3c(c2c1)CCN1C(=O)C(CC(=O)NCCc2ccccn2)C[C@H](C(=O)N2CCOCC2)[C@@]31C (stereo not given in full),-8.9% (inactive)
19,CCOC(=O)CNC(=O)/C=C/c1c(Cl)cccc1Cl,-4.11% (inactive)
20,COC(=O)c1ccc(/C=C/c2c(-c3ccc(OC)cc3)sc3ccccc23)cc1,0.974% (inactive)
21,O=C(NCCC(=O)N1O[C@@H]2C=C[C@H]1C2)OCC1c2ccccc2-c2ccccc21,-5.2% (inactive)
22,O=C(O)c1ccc([N+](=O)[O-])cc1Sc1ccsc1,-2.87% (inactive)
23,COc1ccccc1N1CCN(/N=C/c2ccc(O)cc2O)CC1,77.6% (active)
24,CC(=O)CSc1nc(CCc2ccccc2)c(C#N)c(=O)[nH]1,-3.06% (inactive)
25,CN(C(=O)c1cccc(NC(=O)Cc2ccc([N+](=O)[O-])cc2)c1)C1CCC1,-2.37% (inactive)
26,CCOc1ccc(S(=O)(=O)N2CCN(C(=O)c3oc4ccccc4c3C)CC2)cc1,2.11% (inactive)
27,Cn1cnnc1Sc1ccc(CN2CCN(C3CCCC3)C(CCO)C2)o1 (stereo not given),2.66% (inactive)
28,Cc1ccc(C(=O)Nc2ncccc2C)cc1S(=O)(=O)N1CCOCC1,-3.36% (inactive)

row,Compound,inhibition
1,CCOC(=O)c1sc2nc(CSc3ccccc3)[nH]c(=O)c2c1C,82.4% (active)
2,CC(C)N(C(=O)CSc1nnc(NC2CC2)s1)c1ccccc1,31.5% (active)
3,CCOc1ccc(C(=O)Nc2ccc(S(=O)(=O)Nc3cc(C)on3)cc2)cc1,-5.22% (inactive)
4,CN(Cc1ccccn1)Cc1nc(-c2ccc(Cl)cc2)no1,-1.29% (inactive)
5,O=C(CSc1cccc[n+]1[O-])c1ccc(-c2ccccc2)cc1,0.814% (inactive)
6,CCCNC(=O)c1c(Cl)cnn1-c1ccc(C)cc1,4.34% (inactive)
7,O=C(CCC(=O)N1CCN(S(=O)(=O)c2ccc(Cl)cc2)CC1)NCc1cccc(C(F)(F)F)c1,-4.29% (inactive)
8,CCOC(=O)c1c(NC(=S)NC)sc2c1CCCC2,2.4% (inactive)
9,O=C(NC(=S)Nc1ccc(Br)cc1F)C1CCCCC1,-6.68% (inactive)
10,Cc1ccc(C(=O)OC(C)CN2CCOCC2)cc1 (stereo not given),70.2% (active)
11,COc1ccccc1NC(=O)COC(=O)CNC(=O)C1CCCCC1,-1.86% (inactive)
12,CC(=NNC(=S)N1CCCCCC1)c1ccccn1,-1.44% (inactive)
13,C=CCCC(=O)N1C[C@H]2CON(C)[C@H]2C[C@H]1c1cccc(Nc2ccccc2)c1,1.45% (inactive)
14,CS(=O)(=O)N1CCc2cc(C(=O)Nc3ccccc3Br)ccc21,-1.26% (inactive)
15,O=C(NCCc1c[nH]c2ccc(Cl)cc12)c1ccc([N+](=O)[O-])cc1,-7.41% (inactive)
16,CN(C)S(=O)(=O)c1cccc(NC(=S)NCc2ccc3c(c2)OCO3)c1,-4.92% (inactive)
17,Cc1cccn2c(=O)c(/C=C(\C#N)S(=O)(=O)c3ccc(Cl)cc3)c(N3CCC(C(N)=O)CC3)nc12,3.73% (inactive)
18,C=CC(COCc1ccccc1)N(CC(=O)OC)S(=O)(=O)c1cc(Br)ccc1OC (stereo not given),-5.08% (inactive)
19,COc1cc(OC)cc(-c2cc3ccc(F)cc3cn2)c1,-1.91% (inactive)
20,O=C(CCc1ccc(S(=O)(=O)N2CCOCC2)cc1)NN=C1CCCCCCC1,-3.33% (inactive)
21,C=CCn1c(COc2ccccc2F)nnc1SCC(=O)N1CC(=O)Nc2ccccc21,56% (active)
22,COc1ccc(-c2nc3cc(C)ccn3c2NC2CCCCC2)cc1SC1CCCCC1,-0.092% (inactive)
23,Cc1cc(C)cc(C(=O)NCC(=O)OCC(=O)N2CCCCC2)c1,-4.99% (inactive)
24,O=C(O)c1cnn2c(C(F)(F)F)cc(-c3ccccc3)nc12,0.025% (inactive)
25,CN(C)C(CNC(=O)c1cc2ccccc2o1)c1ccccc1 (stereo not given),-5.09% (inactive)
26,C=CCSc1nc2c(c(=O)[nH]c(=O)n2C)n1Cc1ccccc1,59.3% (active)
27,NC(=O)C1(N2CCCC2)CCN(Cc2ccccc2)CC1,-1.05% (inactive)
